Laboratory results as given in PubChem BioAssay.
“And” between values parts separate entries of the source, which are not always exact repeats. Equal values may be shown once. The source made the active and inactive calls. Unless noted, no rule for the calls is given here.

Tests used:
[1] = system: Wnt5a (protein binding on small-molecule microarray); experiment: small molecules binding Wnt5a protein – biophysical, small-molecule microarray, 635/667 nm fluorescence, primary screen (AID 1142); conditions: 635 nm fluorescence, higher = more signal;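 also: fluorescence read at 667 nm with signal to noise per printed feature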
[2] = ATP-based viability of Huh7 replicon cells – cell-based, CellTiter-Glo luminescence, basal, 48 h, cytotoxicity control for HCV replication inhibitor project, primary screen (AID 1143); conditions: higher = more signal, called active from +8 up or from −8 down;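 also: Huh7 hepatoma cells carrying a hepatitis C replication reporter with no stimulus; test concentration not given here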
[3] = Pseudomonas biofilm growth suppression – PAO1 strain, BacTiter-Glo luminescence, LB-PBS, primary screen (AID 1144); conditions: P. aeruginosa PAO1 biofilm, 12 h, higher = more signal
[4] = basal CRE-LacZ reporter activity in PC12 – cell-based, unstimulated, primary screen (AID 1145); conditions: no forskolin, luminescence, 4.5 h, higher = more signal, called active from +8 up or from −8 down
[5] = forskolin-driven CRE-LacZ activity in PC12 – cell-based, CRE-LacZ reporter, forskolin-stimulated, primary screen (AID 1146); conditions: luminescence, 4.5 h, higher = more signal, called active from +8 up or from −8 down;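 also: PC12 cells with 6xCRE LacZ reporter stimulated by forskolin 10 µM; beta-galactosidase reporter signal reflecting CREB driven transcription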
[6] = target: Streptavidin (Streptomyces avidinii) (UniProt P22629); experiment: compounds binding control protein streptavidin – biophysical, small-molecule microarray, 635/667 nm fluorescence, artefact control for SMM compound annotation, primary screen (AID 1147); conditions: higher = more signal;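 also: signal reflects streptavidin binding to arrayed compounds as a control protein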
[7] = probe aInhba binding on compound microarray – biochemical, small-molecule microarray, 635/667 nm fluorescence, primary screen (AID 1148); conditions: higher = more signal;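 also: score merges 667nm spot fluorescence with signal-to-noise for antibody binding to printed compounds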
Torsin-1A (Homo sapiens) [8] = target: Torsin-1A (Homo sapiens) (UniProt O14656); experiment: TOR1A wild-type binding on microarray – cell lysate, small-molecule microarray, lysate, 635/667 nm, primary screen (AID 1149); conditions: COS7 hTOR1A-WT lysate, 635 nm fluorescence, higher = more signal
Torsin-1A (Homo sapiens) [9] = target: Torsin-1A (Homo sapiens) (UniProt O14656); experiment: torsin A mutant lysate binding on microarrays – cell lysate, small-molecule microarray, COS7 lysate, 635/667 nm fluorescence, primary screen (AID 1150); conditions: COS7 hTOR1A mutant lysate, 635 nm fluorescence, higher = more signal;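 also: score pools 667 nm emission and signal to noise measuring lysate protein binding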
[10] = system: Sonic hedgehog protein (Shh); experiment: Sonic hedgehog microarray binding compounds – biochemical, small-molecule microarray, 635/667 nm fluorescence, primary screen (AID 1151); conditions: 635 nm fluorescence, higher = more signal;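 also: Shh protein binding to compounds spotted on small-molecule microarray slides; score combines spot fluorescence intensity with signal-to-noise across triplicate slides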
[11] = optical density shifts of acrAB sulA E. coli – strain DRC41, OD650, 48 h, E. coli filamentation inducer project, primary screen (AID 1152); conditions: higher = more signal, called active from +8 up or from −8 down;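 also: E. coli MC1000 strain DRC41 lacking acrAB efflux pump and sulA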
[12] = probe aLefty1 binding on compound microarray – biochemical, small-molecule microarray, 635/667 nm fluorescence, primary screen (AID 1153); conditions: higher = more signal;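 also: score merges spot fluorescence with signal-to-noise ratio from the scanned slide images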
[13] = plasmodial surface anion channel blockers, osmotic lysis – cell-based, P. falciparum Indochina, OD700, 1 h, primary screen (AID 1154); conditions: P. falciparum Indochina infected RBC osmotic lysis, higher = more signal, called active from +8 up or from −8 down
[14] = plasmodial surface anion channel blockers, osmotic lysis – cell-based, P. falciparum Indochina, OD700, 2 h, primary screen (AID 1155);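 also: lysis reports solute entry through the parasite surface anion channel PSAC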; conditions: P. falciparum Indochina infected erythrocytes, higher = more signal, called active from +8 up or from −8 down
[15] = changes in parasitized red cell lysis, either direction – P. falciparum Indochina, OD700, 3 h, PSAC antagonist project, primary screen (AID 1156); conditions: P. falciparum-infected erythrocytes, osmotic lysis, higher = more signal, called active from +8 up or from −8 down
[16] = plasmodial surface anion channel blockers, osmotic lysis – cell-based, P. falciparum Indochina, OD700, 18 h, primary screen (AID 1157); conditions: P. falciparum Indochina infected erythrocytes, osmotic lysis OD700, 18 h; higher = more signal, called active from +8 up or from −8 down
[17] = S6 kinase pathway phospho-S6 level changes – cell-based, A549, cytoblot, luminescence, serum-stimulated, primary screen (AID 1158); conditions: 5 h, higher = more signal;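 also: serum-stimulated A549 lung adenocarcinoma cells; signal is phosphorylated S6 detected by cytoblot immunostaining with HRP secondary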
[18] = target: NADPH oxidase 2 (Homo sapiens) (UniProt P04839); experiment: compounds shifting NOX2 Amplex Red fluorescence – cell-based, HEK293-NOX2, PMA-stimulated, NOX inhibitor project, primary screen (AID 1159); conditions: 45 min, higher = more signal, called active from +8 up or from −8 down; also: test concentration not given here
[19] = target: NADPH oxidase 4 (Homo sapiens) (UniProt Q9NPH5); experiment: compounds shifting NOX4 Amplex Red fluorescence – cell-based, HEK293-NOX4, tetracycline-induced, NOX inhibitor project, primary screen (AID 1160); conditions: HEK293-NOX4, Amplex Red H2O2 fluorescence, 45 min; higher = more signal, called active from +8 up or from −8 down
[20] = target: NADPH oxidase 5 (Homo sapiens) (UniProt Q96PH1); experiment: compounds shifting NOX5 Amplex Red fluorescence – cell-based, HEK293-NOX5, NOX inhibitor project, primary screen (AID 1161); conditions: HEK293-NOX5, ionomycin, 45 min, higher = more signal
Chain of NADPH oxidase 5 (Homo sapiens) (Q96PH1 whole entry, looked up): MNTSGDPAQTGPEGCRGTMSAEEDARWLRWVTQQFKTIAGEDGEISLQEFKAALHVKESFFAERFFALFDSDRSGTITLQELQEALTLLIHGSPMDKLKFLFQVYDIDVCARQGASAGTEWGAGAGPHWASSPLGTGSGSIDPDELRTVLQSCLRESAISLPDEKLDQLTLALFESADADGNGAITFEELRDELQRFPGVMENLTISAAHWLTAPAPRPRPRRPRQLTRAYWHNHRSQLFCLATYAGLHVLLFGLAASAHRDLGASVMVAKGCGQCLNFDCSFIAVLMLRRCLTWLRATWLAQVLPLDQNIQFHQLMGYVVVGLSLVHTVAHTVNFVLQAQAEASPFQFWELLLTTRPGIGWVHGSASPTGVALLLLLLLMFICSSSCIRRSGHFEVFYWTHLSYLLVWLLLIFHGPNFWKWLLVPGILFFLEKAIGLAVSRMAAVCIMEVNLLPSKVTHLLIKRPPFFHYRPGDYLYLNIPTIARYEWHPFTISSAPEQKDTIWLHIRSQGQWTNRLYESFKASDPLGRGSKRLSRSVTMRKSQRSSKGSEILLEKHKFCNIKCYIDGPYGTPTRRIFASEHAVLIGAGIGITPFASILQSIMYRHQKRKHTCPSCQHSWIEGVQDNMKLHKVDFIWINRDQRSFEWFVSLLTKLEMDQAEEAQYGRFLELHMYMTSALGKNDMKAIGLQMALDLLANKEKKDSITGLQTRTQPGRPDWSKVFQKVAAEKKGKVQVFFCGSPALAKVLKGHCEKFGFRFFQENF

Chain of NADPH oxidase 4 (Homo sapiens) (Q9NPH5 whole entry, looked up): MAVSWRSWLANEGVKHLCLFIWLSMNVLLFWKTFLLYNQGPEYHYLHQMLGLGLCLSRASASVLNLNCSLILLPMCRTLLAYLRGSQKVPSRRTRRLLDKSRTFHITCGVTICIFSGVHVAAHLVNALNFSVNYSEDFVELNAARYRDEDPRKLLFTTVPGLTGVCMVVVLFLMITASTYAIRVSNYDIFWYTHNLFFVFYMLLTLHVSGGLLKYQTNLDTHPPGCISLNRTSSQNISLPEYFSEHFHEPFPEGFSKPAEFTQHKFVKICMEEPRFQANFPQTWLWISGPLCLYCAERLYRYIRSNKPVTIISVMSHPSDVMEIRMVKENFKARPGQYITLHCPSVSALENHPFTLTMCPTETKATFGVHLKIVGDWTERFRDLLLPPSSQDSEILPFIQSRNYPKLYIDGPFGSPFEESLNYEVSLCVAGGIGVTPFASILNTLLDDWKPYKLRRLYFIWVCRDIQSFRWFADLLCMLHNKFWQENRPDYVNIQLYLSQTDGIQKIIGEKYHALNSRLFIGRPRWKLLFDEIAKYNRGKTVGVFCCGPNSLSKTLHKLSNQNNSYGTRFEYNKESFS
Chain of Streptavidin (Streptomyces avidinii) (P22629 whole entry, looked up): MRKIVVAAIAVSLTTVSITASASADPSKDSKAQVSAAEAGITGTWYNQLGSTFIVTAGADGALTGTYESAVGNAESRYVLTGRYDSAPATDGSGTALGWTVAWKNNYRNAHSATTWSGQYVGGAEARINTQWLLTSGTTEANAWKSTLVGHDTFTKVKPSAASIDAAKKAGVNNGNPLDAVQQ
Chain of NADPH oxidase 2 (Homo sapiens) (P04839 whole entry, looked up): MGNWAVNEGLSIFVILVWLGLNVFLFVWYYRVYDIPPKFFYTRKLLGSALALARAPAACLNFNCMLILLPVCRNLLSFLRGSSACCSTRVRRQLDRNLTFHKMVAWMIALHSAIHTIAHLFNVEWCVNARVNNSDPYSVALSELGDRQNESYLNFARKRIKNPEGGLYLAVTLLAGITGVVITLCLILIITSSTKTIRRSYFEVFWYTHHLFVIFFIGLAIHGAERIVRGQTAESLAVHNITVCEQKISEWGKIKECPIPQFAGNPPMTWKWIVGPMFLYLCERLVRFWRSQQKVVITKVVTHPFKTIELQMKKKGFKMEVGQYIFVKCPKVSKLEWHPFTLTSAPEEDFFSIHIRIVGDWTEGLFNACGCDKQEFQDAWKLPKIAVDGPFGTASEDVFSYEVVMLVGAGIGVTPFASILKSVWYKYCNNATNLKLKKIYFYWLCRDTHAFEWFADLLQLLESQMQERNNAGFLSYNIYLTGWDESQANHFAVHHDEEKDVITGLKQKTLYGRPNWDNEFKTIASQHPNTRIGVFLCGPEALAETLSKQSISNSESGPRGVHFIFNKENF
Chain of Torsin-1A (Homo sapiens) (O14656 whole entry, looked up): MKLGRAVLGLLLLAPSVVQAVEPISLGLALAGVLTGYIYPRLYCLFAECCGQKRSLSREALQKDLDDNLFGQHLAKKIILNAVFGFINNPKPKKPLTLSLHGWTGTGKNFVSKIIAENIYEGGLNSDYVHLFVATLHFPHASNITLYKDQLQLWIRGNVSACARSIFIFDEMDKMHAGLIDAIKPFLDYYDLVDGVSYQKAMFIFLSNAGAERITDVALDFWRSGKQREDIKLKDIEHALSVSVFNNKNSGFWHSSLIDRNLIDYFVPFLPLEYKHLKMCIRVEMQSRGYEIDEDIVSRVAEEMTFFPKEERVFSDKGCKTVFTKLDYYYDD

| SMILES | composite z-score [1] | z-score [2] | z-score [3] | z-score [4] | z-score [5] | composite z-score [6] | composite z-score [7] | composite z-score (Torsin-1A (Homo sapiens) [8]) | composite z-score (Torsin-1A (Homo sapiens) [9]) | composite z-score [10] | z-score [11] | composite z-score [12] | z-score [13] | z-score [14] | z-score [15] | z-score [16] | z-score [17] | z-score [18] | z-score [19] | z-score [20] |
| --- | --- | --- | --- | --- | --- | --- | --- | --- | --- | --- | --- | --- | --- | --- | --- | --- | --- | --- | --- | --- |
| CC(C)OC(=O)C=C1C[C@@H](c2ccccc2)O[C@@H](c2ccccc2)O1 | 0.706 and 0.731 | -1.4 (inactive) and -2.03 (inactive) | -0.804 (inactive) and -1.18 (inactive) | 0.836 (inactive) and -0.0879 (inactive) | -0.127 (inactive) and 3.16 (inactive) | 1.35 and 1.85 | 0.122 and 0.234 | 1.55 and 1.19 | 1.57 and 1.46 | 1.67 and 0.885 | 0.676 (inactive) and 0.585 (inactive) | -0.0984 and 0.149 | 15.2 (active) and 23.2 (active) | 1.94 (inactive) and 5.46 (inactive) | 0.369 (inactive) | 1.03 (inactive) and 1.37 (inactive) | -0.104 and -0.0136 | -0.124 (inactive) and -0.0606 (inactive) | -0.00431 (inactive) and -1.01 (inactive) | -0.39 and -0.392 |
| COC(=O)c1c2oc(c1C(=O)OC)C(=O)N[C@@H](Cc1ccccc1)Cn1cc(nn1)C1(CCCCC1)NC(=O)N[C@H](CO)CC2 | 0.547 and 0.189 | -0.237 (inactive) and -0.109 (inactive) | -1.23 (inactive) and -0.509 (inactive) | 0.484 (inactive) and 3.25 (inactive) | -0.635 (inactive) and -0.0904 (inactive) | 0.216 and 0.517 | 0.271 and -0.103 | 0.212 and 0.403 | -0.0506 and 0.489 | 1.28 and 0.781 | 2.62 (inactive) and 1.74 (inactive) | 0.391 and 0.0455 | 1.36 (inactive) and 4.41 (inactive) | 0.431 (inactive) and 1.49 (inactive) | 0.557 (inactive) and 0.593 (inactive) | 0.454 (inactive) and 0.801 (inactive) | 0.427 and 0.173 | 0.432 (inactive) and 0.428 (inactive) | 1.67 (inactive) and -1.49 (inactive) | 0.922 and -2.52 |
| C=CCN(CCCCC)C(=O)C(c1cccs1)N(C(=O)/C=C\C(=O)O)c1c(Cl)cccc1CO (stereo not given) | -0.473 and -1.02 | 0.497 (inactive) and 0.165 (inactive) | 0.858 (inactive) and 2.29 (inactive) | 0.605 (inactive) and -0.212 (inactive) | 1.2 (inactive) and 0.266 (inactive) | -1.34 and -1.63 | -0.202 and -0.233 | -2.37 and -3.28 | -0.23 and -2.06 | -1.14 and -0.909 | -0.316 (inactive) and -0.346 (inactive) | 0.0005 and -1.11 | -0.501 (inactive) and 0.334 (inactive) | 0.092 (inactive) and 0.571 (inactive) | -0.0324 (inactive) and -0.0069 (inactive) | 0.257 (inactive) and 0.404 (inactive) | -0.122 and -0.137 | 0.306 (inactive) and 0.277 (inactive) | -0.584 (inactive) and -0.408 (inactive) | 0.212 and 0.29 |
| Cc1ccc(S(=O)(=O)N[C@@H]2COC(=O)CC=C[C@@H](C)[C@@H]3C=C[C@H](O)[C@@H](COC(=O)CC=C[C@H]2C)O3)cc1 | -0.0379 and -0.0821 | -0.0259 (inactive) and -3.11 (inactive) | -0.356 (inactive) and -2.59 (inactive) | -0.384 (inactive) and -0.478 (inactive) | -0.419 (inactive) and -0.201 (inactive) | -0.298 and 0.657 | -0.111 and -0.157 | 0.815 and 0.176 | 0.665 and 0.263 | 1.43 and 0.631 | -0.134 (inactive) and -0.835 (inactive) | -0.217 and 0.0658 | -0.178 (inactive) and -0.723 (inactive) | -0.377 (inactive) and -1.3 (inactive) | -0.603 (inactive) and 1.03 (inactive) | 0.035 (inactive) and -1.47 (inactive) | 0.116 and 1.08 | -2.15 (inactive) and -1.22 (inactive) | 0.427 (inactive) and -1.36 (inactive) | 0.353 and -2.6 |
| COc1ccc(O[C@H]2C=C[C@@H](c3ccccc3)O[C@@H]2COC(=O)CCC(C)=NO[C@H](C)c2cn([C@H](CO)Cc3ccccc3)nn2)cc1 | 0.205 and -0.274 | -1.93 (inactive) and -1.7 (inactive) | 0.916 (inactive) and 1.05 (inactive) | 2.66 (inactive) and 1.53 (inactive) | 1.83 (inactive) and 0.775 (inactive) | 0.379 and 2.03 | 0.344 and 0.104 | 0.362 and 0.702 | 0.127 and 0.463 | 0.372 and 1.69 | 0.756 (inactive) and 0.0906 (inactive) | 0.273 and -0.553 | 14.1 (active) and 13.6 (active) | 1.6 (inactive) and 2.16 (inactive) | 2.07 (inactive) and 1.09 (inactive) | 0.711 (inactive) and 0.907 (inactive) | -0.112 and -0.835 | -2.32 (inactive) and -2.14 (inactive) | 0.0167 (inactive) and -2.56 (inactive) | -1.63 and -3.66 |
